Drawing on PubChem BioAssay (NCI), this text covers growth for 40 compounds.

The structures appear in SMILES notation. The panel holds about 83,000 compounds, 20% with a hit somewhere; the sample as a whole holds those more often.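 Plates (96-well) were seeded with cells, treated with compound at one concentration, and incubated for 48 hours before percent growth was determined.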 Calls of active or inactive are those of the source. How the source made its calls: active means growth percent below 10; inactive means the rest.

The subject of the test is MDA-MB-435 melanoma. Briefly: NCI-60 one-dose screen, 48 h (100 = growth as untreated, 0 = no growth, -100 = all killed). The conditions noted are these: 10 µM unless noted.
Turning to `CC1(C)CC[C@]2(C(=O)N3CCOCC3)CC[C@]3(C)C(=CC[C@@H]4[C@@]5(C)C/C(=C/c6ccncc6)C(=O)C(C)(C)[C@@H]5CC[C@]43C)[C@@H]2C1`, the growth was 6.81% (active). To `O=C(Nc1cccnc1Nc1ccc(Cl)cc1)c1cn(Cc2ccc(F)cc2)nn1` belongs 97.2% (inactive). The same measure for `C=C1C(=O)O[C@H]2[C@H]1CC/C(CNC(=O)c1cc3ccccc3[nH]1)=C\CC[C@@]1(C)O[C@@H]21`: -37.2% (active). The same measure for `C=CCN=C(N)SCCCCCCSC(N)=NCC=C`: 99.3% (inactive). For the compound `CNC(=O)c1c(NC(=O)c2ccc(C(C)(C)C)cc2)sc2c(CN(C)C)c(O)ccc12`, the growth was -85% (active).

As to `COc1ccc(C/C(C)=C(\c2ccc(O)cc2)c2ccc(OCCN3CCCC3)cc2)cc1`, the growth was 103% (inactive). The same measure for `S=c1ssnc1-c1cccs1`: 83.9% (inactive).

As for `COc1cc(/C=C/c2cc(/C=C/c3ccc(O)c(OC)c3)n(C(=O)Nc3ccc(F)cc3)n2)ccc1O`, the growth is -2.32% (active).

For the compound `COc1cc2c3c(n(CCCCNCCCn4c5c(c6cc(OC)c(OC)cc6c4=O)C(=O)c4cc6c(cc4-5)OCO6)c(=O)c2cc1OC)-c1cc2c(cc1C3=O)OCO2`, the growth is 105% (inactive).

In the case of `COc1cc(-c2cc(-c3ccc(Nc4ncnc5cc(Cl)ccc45)cc3)nc(N3CCN(C)CC3)n2)cc(OC)c1OC`, the growth was 102% (inactive). The same measure for `COc1cc(C(=O)/C=C/c2ccc(N3CCN(C)CC3)cc2)cc(OC)c1OC`: 95.5% (inactive); for `Cc1ccc2[nH]c(=O)c3c(c2c1)OC(N)=C(C#N)C31C(=O)c2cccc3cccc1c23` (stereo not given): 97.6% (inactive); for `Cn1c(=O)c2c(nc(NC3=NS(=O)(=O)c4ccccc43)n2Cc2ccccc2)n(C)c1=O`: 101% (inactive). To `COc1ccc(C/C(C)=C(/c2ccc(OCCN3CCCCCC3)cc2)c2ccc(OC(=O)NCc3ccccc3)cc2)cc1` belongs 95.3% (inactive); to `Cn1cc(-c2csc(-c3cn(C(=O)OC(C)(C)C)c4ccccc34)n2)c2ccnc(Cl)c21`, 78.8% (inactive). The same measure for `CCN(C(=O)N1CCN(c2cc3c(cc2F)c(=O)c(C(=O)O)cn3C2CC2)CC1)c1nc(-c2ccc(C)cc2)cs1`: 16.2% (inactive); for `COC(=O)c1nc(-c2ccccc2)oc1S(=O)(=O)N1CCC(C(N)=O)CC1`: 59.5% (inactive); for `CCCCSCC(=O)c1ccccc1`: 106% (inactive).

For the compound `Cc1ccc(Nc2nc(-c3ccc(F)cc3)c(C#N)c(=O)n2C)cc1`, the growth is 74.7% (inactive). The same measure for `COc1cccc(OC)c1Oc1c(-c2nc3ccccc3s2)c(C)nn1-c1ccccc1`: 88.1% (inactive). On to `Cc1ccccc1CNc1c2ccccc2nc2ccccc12`, for which the growth is 23.9% (inactive).

Turning to `COc1ccc2nc3ccccc3c(NCc3ccc(F)cc3)c2c1`, the growth is 23.9% (inactive). The same measure for `O=C1NC(=O)c2c1c1c3ccccc3[nH]c1c1oc3cc(Br)ccc3c21`: 76.6% (inactive); for `COc1ccc(-c2nnc(SCC(=O)Nc3ccc(/C(C)=N\O)cc3)n2-c2ccccc2)cc1OC`: 104% (inactive). `CC1=CCC[C@@H]2C1(C)CC[C@H](C)[C@@]2(C)CC1=CC(=O)C(SC(C)(C)C)=CC1=O` (stereo not given in full): the growth was 97.2% (inactive). To `CCn1cc(CNc2ccc(C(=O)Nc3cc4cc(OC)c(OC)cc4c(C)n3)cc2)c(C)n1` belongs 48.4% (inactive); to `CCCCN1C(=O)/C(=c2\sc3n(c2=O)NC2C(N=3)N(CC)C(=O)N2CC)c2ccccc21` (stereo not given), -41.6% (active).

`NC(=O)c1c(NC(=O)c2ccc(Cl)cc2)sc2c1CCC(=O)C2`: the growth was 94.5% (inactive).

For the compound `CC1(C)CC[C@]2(C(=O)O)CC[C@]3(C)C(=CC[C@@H]4[C@@]5(C)C[C@@H](Cc6cn([C@@H]7O[C@H](CO)[C@@H](O)[C@H](O)[C@H]7O)nn6)[C@H](O)C(C)(C)[C@@H]5CC[C@]43C)[C@@H]2C1`, the growth is 104% (inactive).

With `CCNCc1ccc(O)c2ncccc12`, the growth was 16.6% (inactive). As for `CC(C)c1ccc(C(=O)Nc2sc3cc(O)ccc3c2C#N)cc1`, the growth is -42.9% (active). To `CCOC(=O)c1c(NC(=O)CSc2n[nH]c3nc4ccccc4n23)sc(CC)c1C` belongs 103% (inactive). The same measure for `COc1cccc(/C=C/C(=O)c2cc3c(N)c(C(=O)Nc4cccc(Cl)c4C)sc3nc2C)c1`: -20.4% (active); for `Cc1nn(-c2ccccc2)c(N2CCCCC2)c1/C=N/NC(=O)Cn1c(=O)sc2ccccc21`: 87.9% (inactive). The same measure for `COC(=O)Cc1nc(C#N)c(N(C)C)o1`: 103% (inactive); for `N=C(N)c1ccc(-c2ccc(-c3ccc(Cl)cc3Cl)s2)cc1F`: -79.9% (active); for `C/C(C=O)=C\c1ccc2c(c1)OCO2`: 107% (inactive). As to `Cc1ccc(/C=C(\C#N)C(=O)Nc2ncc(Cc3cc(Cl)ccc3Cl)s2)o1`, the growth was 30.4% (inactive). Consider `C[C@@H]1CC[C@@]2(OC1)O[C@H]1C[C@H]3[C@@H]4CC=C5C[C@@H](O[C@@H]6O[C@H](CO)[C@@H](O[C@@H]7O[C@@H](CO)[C@H](O)[C@H]7O)[C@H](O)[C@H]6O[C@@H]6O[C@@H](C)[C@H](O)[C@@H](O)[C@H]6O)CC[C@]5(C)[C@H]4CC[C@]3(C)[C@H]1[C@@H]2C`, for which the growth is -92.8% (active).

For `CCOC(=O)c1cn2ncnc(Oc3ccc(NC(=O)NC4CC4)c(F)c3)c2c1C`, the growth was 95.9% (inactive).
